The values below come from PubChem BioAssay.

For one assay, the target named is Albumin (Bos taurus) (UniProt P02769). In words: compounds binding labelled BSA control protein – biochemical, small-molecule microarray, Alexa647 label, 635/667 nm fluorescence, artefact control for SMM control protein annotation, profiling panel (AID 1118).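 Note: score merges 667 nm emission intensity and signal-to-noise per printed compound spot.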 Particulars: BSA-A647 binding, fluorescence 635 nm, higher = more signal.
Sequence of Albumin (Bos taurus) (P02769 whole entry, looked up): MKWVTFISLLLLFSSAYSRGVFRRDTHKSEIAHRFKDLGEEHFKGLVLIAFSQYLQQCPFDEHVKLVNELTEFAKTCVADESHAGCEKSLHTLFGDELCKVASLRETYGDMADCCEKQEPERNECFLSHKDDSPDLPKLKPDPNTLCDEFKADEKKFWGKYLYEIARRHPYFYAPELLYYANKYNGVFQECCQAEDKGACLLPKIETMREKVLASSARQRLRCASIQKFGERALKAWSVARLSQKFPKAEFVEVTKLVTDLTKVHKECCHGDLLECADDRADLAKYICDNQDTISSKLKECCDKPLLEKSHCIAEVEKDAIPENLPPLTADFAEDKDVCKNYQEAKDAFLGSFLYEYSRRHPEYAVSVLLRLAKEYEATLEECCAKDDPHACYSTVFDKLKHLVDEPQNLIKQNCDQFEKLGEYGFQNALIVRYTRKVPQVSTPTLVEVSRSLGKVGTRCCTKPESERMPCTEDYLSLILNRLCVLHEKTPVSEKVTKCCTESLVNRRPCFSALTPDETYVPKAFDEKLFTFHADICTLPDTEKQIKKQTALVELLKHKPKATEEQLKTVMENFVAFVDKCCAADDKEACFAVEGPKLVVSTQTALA
Assay [1] is described as follows: probe aXIP binding to arrayed compounds – biochemical, NeuroSMM set, 635/667 nm fluorescence, primary screen (AID 1119).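 Note: probe is the protein aXip251-270 applied at 1 µg/mL to compound-printed slides; binding of probe to printed compounds measured as 667 nm fluorescence plus signal to noise.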 The conditions noted are these: small-molecule microarray, higher = more signal, called active from +8 up or from −8 down.
A short description of assay [2]: probe aNOTCH3 binding on compound microarray – biochemical, small-molecule microarray, 635/667 nm fluorescence, primary screen (AID 1120).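 Note: probe is a biotin-tagged antibody raised against NOTCH3 rather than NOTCH3 protein; score merges spot fluorescence near 667 nm with spot signal to noise.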 The conditions noted are these: higher = more signal.
A short description of assay [3]: probe aNOTCH2 binding on compound microarray – biochemical, small-molecule microarray, 635/667 nm fluorescence, primary screen (AID 1121).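 Note: score merges feature fluorescence read at 667 nm with its signal to noise.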 Particulars: higher = more signal.
Assay [4] addresses Carbonic anhydrase 2 (Homo sapiens) (UniProt P00918). The assay can be described thus: compounds binding carbonic anhydrase 2 – biochemical, small-molecule microarray, Alexa647-labelled CAII, profiling panel (AID 1122). The conditions noted are these: CAII-A647 binding fluorescence, higher = more signal.
Assay [5] in a line: COS7 lysate on small-molecule microarray, probe aHis, 635 nm (AID 1123).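 Note: z-score combines 667nm fluorescence intensity with signal-to-noise per printed compound spot.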 The conditions noted are these: COS7 cell lysate, fluorescence, higher = more signal.
Assay [6] in a line: probe aLAP1 signal on lysate-treated microarray – cell lysate, small-molecule microarray, COS7 lysate, primary screen (AID 1124).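 Note: lysate comes from COS7 cells expressing LAP1 and is applied at 0.3 µg/mL; score merges spot fluorescence near 667 nm with signal-to-noise over triplicate slides.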 The conditions noted are these: probe aLAP1, fluorescence, higher = more signal.
The test system of the next assay is Sam68 (KHDRBS1). In words: compounds binding KHDRBS1 protein – biochemical, small-molecule microarray, 635 nm fluorescence, primary screen (AID 1125).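 Note: score merges 667 nm channel intensity with signal to noise over triplicate slides.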 The conditions noted are these: higher = more signal.
Assay [7] deals with Chordin-like protein 2 (CHRDL2). In words: compounds binding chordin-like 2 – biochemical, small-molecule microarray, 635 nm fluorescence, primary screen (AID 1126).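 Note: printed compound slides probed with Chrdl2 protein at 4 µg/mL for 1 h at 4 C; score merges 667 nm emission intensity with signal to noise over three replicate slides.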 The conditions noted are these: fluorescence 635 nm, higher = more signal.
The target of assay [8] is Concanavalin-A (Canavalia ensiformis) (UniProt P02866). In words: compounds binding concanavalin A lectin – biochemical, small-molecule microarray, Alexa647 label, 635 nm, artefact control for SMM control protein annotation, primary screen (AID 1127).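 Note: z combines 667 nm emission intensity with signal-to-noise across three replicate slides.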 Particulars: ConA-A647 binding fluorescence, higher = more signal.
Sequence of Concanavalin-A (Canavalia ensiformis) (P02866 whole entry, looked up): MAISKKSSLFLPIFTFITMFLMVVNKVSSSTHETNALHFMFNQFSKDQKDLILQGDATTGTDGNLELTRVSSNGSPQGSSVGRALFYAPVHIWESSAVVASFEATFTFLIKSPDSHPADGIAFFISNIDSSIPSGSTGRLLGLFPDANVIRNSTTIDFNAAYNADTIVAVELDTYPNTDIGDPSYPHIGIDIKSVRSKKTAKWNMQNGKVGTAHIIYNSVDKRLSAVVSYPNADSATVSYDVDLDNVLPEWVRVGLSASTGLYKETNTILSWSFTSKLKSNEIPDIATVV
Assay [9] is described as follows: compounds binding Alexa647 anti-His antibody – biochemical, small-molecule microarray, 635 nm fluorescence, artefact control for SMM control protein annotation, primary screen (AID 1128).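 Note: score merges feature fluorescence with signal-to-noise for each printed compound spot.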 Particulars: higher = more signal.
Assay [10] deals with Human papillomavirus type 1a E7 protein (residues 1-88). The assay can be described thus: HPV1a E7 small-molecule binders, primary screen, biochemical, small-molecule microarray, residues 1-88, 635 nm (AID 1129). The conditions noted are these: small-molecule microarray binding, fluorescence 635 nm; higher = more signal.
Assay [11] deals with Focal adhesion kinase 1 (Homo sapiens) (UniProt Q05397). In words: PTK2 protein binding on printed compound slides – biochemical, small-molecule microarray, 635/667 nm fluorescence, BSA, DTT, primary screen (AID 1130).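 Note: composite of spot emission at 667 nm and signal to noise over triplicate slides.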 Particulars: 635 nm fluorescence, higher = more signal.
Sequence of Focal adhesion kinase 1 (Homo sapiens) (Q05397 whole entry, looked up): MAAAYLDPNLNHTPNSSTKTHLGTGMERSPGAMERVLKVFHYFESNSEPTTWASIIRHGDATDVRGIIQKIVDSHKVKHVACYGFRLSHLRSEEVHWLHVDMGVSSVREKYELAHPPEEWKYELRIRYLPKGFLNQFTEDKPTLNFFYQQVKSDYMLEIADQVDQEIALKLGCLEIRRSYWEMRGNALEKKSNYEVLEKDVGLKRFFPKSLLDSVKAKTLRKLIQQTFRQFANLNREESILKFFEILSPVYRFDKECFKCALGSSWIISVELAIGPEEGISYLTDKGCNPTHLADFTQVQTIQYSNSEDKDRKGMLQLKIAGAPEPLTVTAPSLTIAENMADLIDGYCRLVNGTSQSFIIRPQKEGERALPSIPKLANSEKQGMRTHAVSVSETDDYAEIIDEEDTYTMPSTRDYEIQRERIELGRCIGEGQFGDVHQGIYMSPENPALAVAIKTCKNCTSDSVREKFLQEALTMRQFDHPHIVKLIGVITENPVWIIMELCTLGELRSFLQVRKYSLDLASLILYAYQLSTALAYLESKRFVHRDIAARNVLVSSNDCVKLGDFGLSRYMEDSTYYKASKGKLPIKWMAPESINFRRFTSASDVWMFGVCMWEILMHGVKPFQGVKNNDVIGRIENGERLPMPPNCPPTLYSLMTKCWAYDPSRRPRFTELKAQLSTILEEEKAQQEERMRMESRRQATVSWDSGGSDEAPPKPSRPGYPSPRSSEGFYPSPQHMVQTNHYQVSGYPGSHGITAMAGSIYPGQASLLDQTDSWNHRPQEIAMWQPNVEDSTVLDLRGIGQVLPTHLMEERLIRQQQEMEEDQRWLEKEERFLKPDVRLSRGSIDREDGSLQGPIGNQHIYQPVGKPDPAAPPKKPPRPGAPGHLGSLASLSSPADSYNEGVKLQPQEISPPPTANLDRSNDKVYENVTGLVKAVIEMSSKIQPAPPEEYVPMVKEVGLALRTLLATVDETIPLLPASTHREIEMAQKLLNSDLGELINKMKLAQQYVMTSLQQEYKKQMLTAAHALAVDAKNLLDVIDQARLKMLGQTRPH
In assay [12] the test system is Fibrinogen (Alexa647-labelled). The assay can be described thus: Alexa647-fibrinogen binding to printed small molecules – biochemical, small-molecule microarray, 635/667 nm fluorescence, artefact control for SMM control-protein annotation, profiling panel (AID 1131).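 Note: z-score merges 667 nm fluorescence with per-spot signal-to-noise over triplicate slides.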 Particulars: fibrinogen-A647 binding fluorescence, higher = more signal.
Assay [13] addresses Follistatin (Homo sapiens) (UniProt P19883). In words: FST protein binding to printed compounds – biochemical, small-molecule microarray, 635/667 nm fluorescence, primary screen (AID 1132). The conditions noted are these: 635 nm fluorescence, higher = more signal.
In assay [14] the target is Fibroblast growth factor 2 (Homo sapiens) (UniProt P09038). The assay can be described thus: basic fibroblast growth factor binding to printed compounds – biochemical, small-molecule microarray, 635/667 nm fluorescence, primary screen (AID 1133). The conditions noted are these: FGF2, fluorescence 635/667, higher = more signal.
Sequence of Fibroblast growth factor 2 (Homo sapiens) (P09038 whole entry, looked up): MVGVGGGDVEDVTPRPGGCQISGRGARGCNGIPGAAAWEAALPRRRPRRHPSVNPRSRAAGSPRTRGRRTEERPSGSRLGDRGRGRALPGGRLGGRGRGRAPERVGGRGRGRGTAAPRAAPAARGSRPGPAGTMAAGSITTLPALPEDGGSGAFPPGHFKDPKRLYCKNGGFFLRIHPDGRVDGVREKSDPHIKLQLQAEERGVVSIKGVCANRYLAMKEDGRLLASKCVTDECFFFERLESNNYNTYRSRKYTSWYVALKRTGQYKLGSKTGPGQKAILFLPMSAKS
The nature of assay [15]: JC-1 mitochondrial potential readout, lung cancer cells – cell-based, A549, JC-1 fluorescence, basal, 24 h, 100 nL, profiling panel (AID 1138).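 Note: A549 lung adenocarcinoma cells under basal conditions with no added stimulus; test concentration not given here.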 The conditions noted are these: higher = more signal.
A further assay has as its system Lefty1. In words: Lefty1 protein binding to printed compounds – biochemical, small-molecule microarray, 635/667 nm fluorescence, primary screen (AID 1139). Particulars: fluorescence 635/667, higher = more signal.
Assay [16] relates to wheat germ agglutinin (Triticum aestivum), Alexa647-labelled. The assay can be described thus: Alexa647-WGA lectin binding to printed small molecules – biochemical, small-molecule microarray, 635/667 nm fluorescence, artefact control for SMM control-protein annotation, profiling panel (AID 1140).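 Note: score merges 667 nm feature emission with signal to noise over triplicate slides.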 The conditions noted are these: WGA-A647 binding, 635 nm fluorescence, higher = more signal.

For assay [17], the target named is Luciferin 4-monooxygenase (Photinus pyralis) (UniProt P08659). In words: inhibition of purified Photinus pyralis luciferase – biochemical, luminescence, purified enzyme, 2006 set, primary screen (AID 1141).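 Note: cell-free assay with purified firefly luciferase at 100 ng per well in PBS; test concentration not given here.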 The conditions noted are these: purified firefly luciferase, SteadyGlo luminescence, 30 min; higher = more signal, called active from +8 up or from −8 down.
Sequence of Luciferin 4-monooxygenase (Photinus pyralis) (P08659 whole entry, looked up): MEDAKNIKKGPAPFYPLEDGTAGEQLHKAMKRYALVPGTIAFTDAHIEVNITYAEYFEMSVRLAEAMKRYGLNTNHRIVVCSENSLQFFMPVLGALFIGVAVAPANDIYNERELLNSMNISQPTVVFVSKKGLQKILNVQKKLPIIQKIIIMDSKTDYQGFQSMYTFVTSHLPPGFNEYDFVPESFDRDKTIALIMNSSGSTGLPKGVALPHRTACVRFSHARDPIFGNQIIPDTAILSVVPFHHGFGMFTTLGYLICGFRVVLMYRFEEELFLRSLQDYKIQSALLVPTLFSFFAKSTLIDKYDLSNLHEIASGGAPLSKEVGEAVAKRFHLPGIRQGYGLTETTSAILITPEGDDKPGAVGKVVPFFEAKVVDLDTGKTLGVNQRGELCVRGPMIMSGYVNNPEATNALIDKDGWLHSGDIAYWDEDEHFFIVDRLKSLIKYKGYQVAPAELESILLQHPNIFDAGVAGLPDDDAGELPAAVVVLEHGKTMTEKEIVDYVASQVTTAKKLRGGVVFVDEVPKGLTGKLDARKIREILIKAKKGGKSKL

Each structure is given as a SMILES string. Activity calls are given as the source filed them.

Sequence of Follistatin (Homo sapiens) (P19883 whole entry, looked up): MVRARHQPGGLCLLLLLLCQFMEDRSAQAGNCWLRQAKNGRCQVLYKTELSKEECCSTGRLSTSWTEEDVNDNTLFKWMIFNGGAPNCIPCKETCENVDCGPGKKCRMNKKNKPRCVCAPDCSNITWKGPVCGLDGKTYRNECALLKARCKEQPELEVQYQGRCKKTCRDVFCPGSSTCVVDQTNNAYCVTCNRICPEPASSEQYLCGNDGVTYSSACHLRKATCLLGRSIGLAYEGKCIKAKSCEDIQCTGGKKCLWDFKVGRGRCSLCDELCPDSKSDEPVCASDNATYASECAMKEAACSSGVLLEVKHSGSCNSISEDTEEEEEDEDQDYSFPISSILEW

Regarding `COC(=O)C1=CC(CCCO)=CC(c2cccs2)N(Cc2cc3c(cc2Br)OCO3)C=C1C(=O)OC` (stereo not given), the composite z-score is 0.739 in the assay with Albumin (Bos taurus); 0.062 in assay [2]; -0.0645 in assay [3]; 0.769 in assay [4]; 2.43 in [5]; 0.0385 in assay [6]. For the same compound, the composite z-score with Sam68 (KHDRBS1) was 1.3; in [7], 0.249; in assay [8] it was 1.21; in assay [9], 2.57; in assay [10], 1.25; in assay [11], 0.87. For the same compound, the composite z-score in assay [12] worked out at 0.999; in assay [13] it was 1.08; in assay [14], 1.43; with Lefty1 it was 0.273; in assay [16] it was 1.13. Moreover, the composite Z-score in [1] was 1.26 (inactive). The z-score in assay [15] was 1.33; in [17] it was -1.39 (inactive).
In the case of `COCCCNC(=O)[C@@]1(Sc2ccc(C)cc2)CC(=O)N(Cc2ccccc2C(F)(F)F)[C@@H]1c1ccc(CO)cc1I`, the composite z-score was 0.474 with Albumin (Bos taurus); -0.402 in assay [2]; -0.121 in assay [3]; 0.175 in assay [4]; 1.08 in assay [5]; 0.295 in assay [6]. Also, the composite z-score is 0.188 in the assay on Sam68 (KHDRBS1); -1.51 in assay [7]; -0.89 in assay [8]; -1.39 in [9]; -2.04 in assay [10]; -0.905 in [11]. Moreover, the composite z-score in [12] is -1.75; in [13], -1.59; in [14] it was -1.5; in the assay on Lefty1, -1.78; in [16] it was -1.47. For the same compound, the composite Z-score in assay [1] is -1.08 (inactive). Moreover, the z-score in [15] was -0.288; in assay [17], 0.166 (inactive).
Consider `CN1C(=O)C2C=CC(C(O)c3ccc(-c4ccccc4)s3)N(NC(=O)OC(C)(C)C)C2C1=O` (stereo not given), for which the composite z-score with Albumin (Bos taurus) came out at 0.886; in [2] it was 0.435; in assay [3] it was 0.164; in [4] it was 0.689; in assay [5] it was 1.65; in assay [6], 0.714. The composite z-score in the assay with Sam68 (KHDRBS1) was 1.23; in assay [7], 0.0094; in assay [8], 0.996; in [9], 0.847; in [10], 1.14; in assay [11], 0.154. Further, the composite z-score was 1.04 in assay [12]; 0.807 in assay [13]; 0.498 in assay [14]; -0.0773 in the assay with Lefty1; 0.904 in assay [16]. In assay [1], the composite Z-score is 0.43 (inactive). Also, the z-score was 0.237 in [15] and 0.626 (inactive) in assay [17].
Regarding `CC(C)NC(=O)[C@@H]1c2ccccc2C(=O)N(Cc2ccc(OC(F)(F)F)cc2)[C@H]1c1ccc(CO)cc1`, the composite z-score with Albumin (Bos taurus) is -0.215; in assay [2] it was 0.503; in assay [3], 0.321; in [4], 0.268; in assay [5], 1.35; in assay [6] it was 0.651. Besides, the composite z-score was found to be 1.3 with Sam68 (KHDRBS1); 0.215 in assay [7]; 0.882 in [8]; 0.7 in [9]; 1.18 in [10]; 0.344 in [11]. Also, the composite z-score in assay [12] came to 0.529; in [13] it was 1.34; in assay [14], 1.22; with Lefty1 it was 0.868; in assay [16], 0.45. Besides, the composite Z-score in assay [1] is -0.194 (inactive). The results for the z-score in assay [15] and in assay [17] were 0.107 and 0.441 (inactive), respectively.
